# Bioassay records from PubChem BioAssay.
# Hits are enriched below; roughly 3.9% of the tested compounds scored in any of these assays.
# TGFb inhibitor = inhibitors of TGF-b signaling; HepG2 CAGA-GFP TGF-b/SMAD3 reporter, GFP fluorescence, 18 h; TGF-beta stimulated, 500 pg/mL final; Potency, µM (doses to about 46.1 µM), for inactives: top-dose activity, negative = inhibition, actives largely listed as inhibitors; 410,000 tested, 1.2% active; further: on the % scale 0 is the no-effect control and ±100 the full control effect; nearly all actives have a fitted effect of over 65% in size
#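 HEPG2 CAGA-GFP cells (1000/well, DMEM with 1% FBS) were pre-incubated 2 h at 37 degrees C, given compound by pin tool, then stimulated with TGF-beta at 500 pg/mL final for 18 h before per-cell GFP fluorescence imaging.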
# HT1080 IDH1KD tx = toxicity to HT-1080 IDH1 knockdown cells (counter line); HT-1080 IDH1 knockdown viability, ATP luminescence, 48 h; 360,000 tested, 2% active; Potency, µM (series often up to 46.1 µM), inactives show top-dose activity, negative = toxicity, hits mostly cytotoxic;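 further: 0% = DMSO wells and -100% = cell-free medium wells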
#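 Cytotoxicity counter-line: IDH1KD HT-1080, 48 h, CellTiter-Glo. Curves classed by r2, magnitude and activity.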
# ATXN2 expr inh = ATXN2 expression inhibition; HEK-293 ATXN2-luciferase reporter, luminescence, 24 h; Potency, µM (highest dose often 57 µM), for the others: at the highest dose activity change, negative = inhibition, actives largely listed as inhibitors; 360,000 tested, 0.72% active; AID 1745845; further: on the % scale 0 is the no-effect control and ±100 the full control effect; nearly all actives have a fitted effect of over 55% in size
#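 ATXN2-luciferase reporter cells (luciferase flanked by upstream and downstream ATXN2 gene portions) were treated 24 h at 37 °C with compounds at up to 57 uM. SteadyGlo luminescence gave expression; GF-AFC fluorescence gave viability.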
# HT1080NT lethal = kills 2HG-producing HT-1080-NT fibrosarcoma cells; HT-1080-NT fibrosarcoma viability, CellTiter-Glo ATP luminescence, 48 h; Potency, µM (top dose mostly 46.1 µM), for inactives: at the highest dose activity, negative = less viability, usual class: cytotoxic; 360,000 tested, 1.6% active; AID 686970;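 further: NT is the 2HG producing partner of a matched IDH1 knockdown line; 0% = DMSO-treated cells and -100% = media-only wells without cells; nearly all actives have a fitted effect of over 55% in size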
#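 Luminescent CellTiter-Glo readout after 48 hours of compound exposure at 37 degrees C defined viability of HT-1080-NT cells. Activity was normalized to DMSO wells and cell-free media wells; concentration-response curves were fitted and assigned curve classes.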
# HepG2 viability = counter-screen for TGF-b inhibitors: cytotoxicity in HepG2 cells; HepG2 CAGA-GFP viability, ATP luminescence, 18 h; Potency, µM (series often up to 46.1 µM), without a hit: at the highest dose activity change, negative = cytotoxicity, hits mostly cytotoxic; 410,000 tested, 0.76% active
#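 HepG2 CAGA-GFP cells (1000/well, DMEM with 1% FBS) received compound, then TGF-beta at 500 pg/mL final, and were incubated 18 hours at 37 degrees C. Viability was read by CellTiter-Glo luminescence. Media-only wells were set as complete cell-killing and DMSO as no toxicity.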
# ATXN viability = reduces viability in counter-screen for ATXN expression inhibitors; S2 cells (HEK-293 line with an ATXN2-luciferase reporter) viability, CellTiter-Fluor protease fluorescence, 24 h; 400,000 tested, 0.49% active; Potency, µM (highest dose often 56.7 µM), hits mostly cytotoxic; AID 651635; further: nearly all actives have a fitted effect of over 40% in size
# Starred values were filed as active, the others as inactive; i = inactive; ? = inconclusive; . = no result given; ! = a repeat was not active. The call rests on the fitted dose curve; in most records, active means well fitted curve in the direction sought with a large enough effect; inconclusive means small, poorly fitted or top-dose-only effect, or another doubt; inactive means no such curve, though single readings can be large; an effect the other way counts as inactive or inconclusive. Potency means the concentration at half of the fitted maximal effect.
SMILES,TGFb inhibitor,HT1080 IDH1KD tx,ATXN2 expr inh,HT1080NT lethal,HepG2 viability,ATXN viability
O=C1N/C(=C\c2ccc(N3CCOCC3)c(F)c2)C(=O)N1Cc1ccccc1,1%,18µM*,?,?,-3%,?
CC1=C(C(=O)N(C)C)CC(CC(=O)NCc2cccc3ccccc23)C(=O)N1Cc1ccc(C(C)(C)C)cc1 (configuration not stated),?,?,?,?,-29%,?
Oc1ccc(CNc2ccccc2)c2cccnc12,?,?,-35%,5.8µM*,-52%,i
COC(=O)c1cc(CNC(=O)c2ccncc2)cc(NC(=O)c2ccccc2Cl)c1,.,.,.,.,.,i
CCOc1ccc(/C=N/OCC(=O)NC(c2ccccc2)c2ccccc2)cc1,22µM*,?,-14%,-20%,-24%,i
COc1cc(SC)ccc1C(=O)Nc1ccc2c(c1)OCCO2,-1%,?,26%,1.8µM*,-37%,i
CC(=O)O[C@H]1CC[C@@]2(C)C(=CC[C@@H]3[C@@H]2CC[C@]2(C)C(C(C)=O)=CC[C@@H]32)C1,.,.,3%,.,.,i
CCCCCCCC(=O)N/N=C(\C)c1ccc(O)cc1O,-22%,?,0%,?,-18%,?
Cc1ccc(CNC(=O)Cc2ccc(-c3ccccc3)cc2)cc1,-20%,2.8µM*,0%,4µM*,-22%,?
C=CCn1cc(CN2CCC(C(=O)Nc3cccc(-c4cccc(F)c4)c3)CC2)c(C)n1,?,-22%,?,-29%,8.9µM*,i
CCCCOc1ccc(/C=C/C(=O)Nc2ccc([N+](=O)[O-])cc2C)cc1,4%,-1%,7%,-7%,1%,i
CC1=CC(C)(C)NC(=S)N1c1cccc(C)c1,-10%,8.9µM*!,-26%,8.9µM*!,-4%,i
Cc1c(CCOc2ccc(C(=O)O)cc2)c2cc(Cl)ccc2n1C(c1ccccc1)c1ccccc1,.,.,-20%,.,.,.
CCOc1cc(/C=C\[N+](=O)[O-])ccc1OCC(=O)N1CCOCC1,?,18µM*,?,?,-16%,?
CCN(CC)CCC(c1ccc(OC)cc1)c1c(OC)cc(OC)c2c(C)cc(=O)oc12 (configuration not stated),?,.,.,.,18µM*,.
Cc1ccc(CNC(=O)c2ccc(-n3cccc3)cc2)cc1,0%,5%,10%,3%,3%,i
C=CC[n+]1c(/C=C/c2ccc(OC(C)=O)c(OC)c2)ccc2ccccc21,-5%,?,.,?,-56%,16µM*
CC(CCc1ccc(O)cc1)NCc1ccc(Br)cc1 (configuration not stated),?,?,-9%,?,-24%,i
C[C@]12c3[nH]c4ccccc4c3CCN1C(=O)C(CC(=O)NCc1cccc(C(F)(F)F)c1)C[C@@H]2C(=O)N1CCCCC1 (some centres not stated),11µM*,?,0%,-30%,-17%,?
Cc1ccc(OCc2cc(C(=O)NC3CCCCC3)no2)cn1,-13%,15µM*,.,?,-15%,i
C[C@H]1C[C@H](O)c2ccsc2S1(=O)=O,.,.,7%,.,.,i
O=C(COc1ccccc1)NCc1ccccc1,0%,10%,13%,11%,11%,i
COc1cccc(Cn2c(C)c(CNCc3cccc(C)c3)c(C(=O)O)c2C)c1,4%,.,-4%,.,-13%,i
COc1ccc(-c2cc3nc(NCCCN(C)C)n(C)c(=O)c3s2)c(C)c1,?,-29%,-24%,?,3.5µM*,i
O=[N+]([O-])c1ccc(NN=Cc2cc(Br)ccc2O)nc1,?,4.6µM*,?,7.3µM*,-52%,?
SMILES,TGFb inhibitor,HT1080 IDH1KD tx,ATXN2 expr inh,HT1080NT lethal,HepG2 viability,ATXN viability
Cc1oc(-c2ccc(Cl)cc2)nc1CN1CCC(C(=O)NCCCN2CCCC(C)C2)CC1 (configuration not stated),?,16µM*,?,13µM*,14µM*,?
CCC(C)(C)OC(=O)N[C@@H](Cc1c[nH]c2ccccc12)C(=O)N[C@@H](CCSC)C(=O)N[C@@H](CC(=O)O)C(=O)N[C@@H](Cc1ccccc1)C(N)=O,.,.,.,.,.,i
NC(COCc1ccccc1)c1csc(Nc2nccc(C(F)(F)F)n2)n1 (configuration not stated),12%,-4%,3%,-7%,-1%,i
CC#CCOC(=O)c1c(C)nc2sc3c(c2c1N)CCC(O)C3 (configuration not stated),23%,?,3%,23µM*,-5%,i
CCOC(=O)CSc1nc2ccc(NC(=O)c3ccccc3)cc2s1,?,.,13%,.,-33%,i
COc1ccc(CNC(=O)c2cccn2-c2nnc(N3CCCC3)s2)c(OC)c1,-3%,.,.,.,-21%,.
COc1ccc(CCNC(=O)CCn2c(=O)c3ccccc3n(Cc3ccccc3F)c2=O)cc1OC,-20%,.,-10%,.,-2%,i
COc1ccc(C(=O)Nc2ccc(Cl)c(S(=O)(=O)N3CCOCC3)c2)cc1,-11%,-4%,?,3.7µM*,-3%,?
COc1ccc(NS(=O)(=O)c2cc(NC(=O)c3ccc(Cl)cc3)ccc2N2CCOCC2)cc1,6%,2.6µM*,-16%,2.3µM*,6%,?
COC(=O)C1=C[C@@H](C(=O)OC)[C@H]2C3=C(C(=O)[C@@]2(C)NC(=O)c2ccccc2)[C@H](C)C(C(=O)OC)=C(C(=O)OC)[C@@H]3C1,-22%,.,.,.,-2%,.
C[C@]1(O)CC(=O)C=C[C@H]1Nc1ccccc1,?,?,?,21µM*,-20%,?
